# CYP2C9 activ: CYP2C9 (human) activation. P11712. recombinant CYP2C9, luciferin-H conversion, luminescence; active compounds read high; factor 1 = untreated enzyme, 0 = blocked. activation factor at 5 µM. 96,000 tested, 1.4% active. AID 1024;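 active = activation factor of 2 or more for CYP2C9 at a 5 µM dose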;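 note: 0 = sulfaphenazole-blocked wells and 1 = vehicle-only wells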
# PLK1 inh: inhibitors of human PLK1 kinase. recombinant PLK1 kinase, TR-FRET peptide phosphorylation. inhibition, % at 10 µM. 97,000 tested, 0.53% active;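 active = inhibition of 50% or more in the single-concentration screen; inactive = inhibition below 50%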;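 note: 0% = DMSO max control and 100% = H-89 dihydrochloride min control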
# CYP2C19 inh: blocks human cytochrome P450 2C19; 96,000 tested, 21% active; inhibition, % at 5 µM; P33261; AID 778; CYP2C19 Supersomes, luciferin-H EGE luminescence, 30 min;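 active = CYP2C19 inhibition above a set limit at 5 µM in the primary screen, cut at about 50% in these data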;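 note: plate controls were negative control wells for no effect and 2.5 mM tranylcypromine positive control for full effect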
# Target sequence (P33261 whole entry, looked up): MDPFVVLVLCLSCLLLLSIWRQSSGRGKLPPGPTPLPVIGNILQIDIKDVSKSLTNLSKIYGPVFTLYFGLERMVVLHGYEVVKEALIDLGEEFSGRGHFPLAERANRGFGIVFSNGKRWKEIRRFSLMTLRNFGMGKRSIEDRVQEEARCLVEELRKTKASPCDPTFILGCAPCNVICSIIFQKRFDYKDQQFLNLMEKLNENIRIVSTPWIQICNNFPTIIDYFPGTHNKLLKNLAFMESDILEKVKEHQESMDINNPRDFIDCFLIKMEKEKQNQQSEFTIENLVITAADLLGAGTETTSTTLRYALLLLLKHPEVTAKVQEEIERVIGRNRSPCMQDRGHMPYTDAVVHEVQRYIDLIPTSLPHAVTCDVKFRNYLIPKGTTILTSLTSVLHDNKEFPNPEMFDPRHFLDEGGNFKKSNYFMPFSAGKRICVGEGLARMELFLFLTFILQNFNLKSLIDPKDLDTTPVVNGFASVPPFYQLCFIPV
# CYP2C19 activ: cytochrome P450 2C19 (human) activation. P33261. recombinant CYP2C19, luciferin-H EGE luminescence; active compounds read high; 0 = fully inhibited enzyme, 1 = untreated enzyme. activation factor at 5 µM. 96,000 tested, under 10 active. AID 1025;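 active = activation factor of at least 2 at 5 µM in the primary screen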;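 note: 0 = wells with 2.5 mM tranylcypromine and 1 = vehicle-only wells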
# CYP2C9 inh: blocks human cytochrome P450 2C9; AID 777; P11712; 96,000 tested, 20% active; CYP2C9 Supersomes, luciferin-H conversion, luminescence; inhibition, % at 5 µM;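 active = blocking of liver enzyme CYP2C9 beyond about 50% at 5 µM, limit read from the data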
# Plk1 PBD FP: blocks phosphopeptide binding to human Plk1 polo box domain; 97,000 tested, 0.13% active; inhibition, %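 (tested at about 20 µM)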; Plk1 PBD phosphopeptide binding, fluorescence polarization; P53350; AID 693; in the data active = inhibition above about 34%, passing the limit was not always enough
# * hit, by the source's call; nt = no result shown. Rows were chosen to be rich in hits. Some 28% of all compounds tested hit in one or more screens of this group.
SMILES,CYP2C9 activ,PLK1 inh,CYP2C19 inh,CYP2C19 activ,CYP2C9 inh,Plk1 PBD FP
Cc1ccc2c(c1)nnn2C1CCN(CC(=O)Nc2ccc3c(c2)OCCO3)CC1,0.5,-9.2,27.1,0.7,50.1*,-19.6
Cc1nc2[nH]c(=O)c3c(n2n1)NC1=C(C(=O)CC(C)(C)C1)C3c1ccccc1 (centres undefined),0.3,-6.7,-0.1,1,67.3*,-32.9
O=C(O)C1C2C=CC(C2)C1C(=O)NC1CCS(=O)(=O)C1 (centres undefined),1,2.3,8.4,0.9,3.0,19.2
CCc1nc(N(CC)CC)c2oc3ccccc3c2n1,nt,10.6,nt,nt,nt,-2.9
COc1ccc(NC(=O)C2CCCCN2S(=O)(=O)c2ccc(F)cc2)cc1 (centres undefined),0.6,-3.2,68.4*,0.3,36.3,0.4
OCC#Cc1cnc2ccccc2c1,0.8,-4.9,26.9,0.7,15.4,-9.0
O=C(Nc1ccccc1)c1ccc(S(=O)(=O)NCC2CCCO2)cc1 (centres undefined),0.9,nt,2.8,1,11.2,nt
c1cnc(SCCOc2cccc3ccccc23)nc1,1.5,5.3,56.7*,0.4,-46.7,9.8
N#C/C(=C\c1cccc2ccccc12)c1nn(-c2ccccc2)c(N)c1C#N,nt,-1.1,nt,nt,nt,-5.7
COc1ccc(-c2nc3nc(C)cc(=O)n3[nH]2)cc1,0.9,-10.5,2.4,1,7.0,-9.1
Cc1ccc(Cn2nnc3c(=O)n(Cc4cc(C)ccc4C)cnc32)cc1,nt,-18.0,nt,nt,nt,1.9
CCOC(=O)c1c(C)oc(NC(=O)COc2ccc(Cl)cc2C)c1C#N,0.4,-13.5,13.2,0.9,56.3*,-22.5
CCn1c(C)nc2cc(C(=O)OC(C(F)(F)C(F)F)C(F)(F)C(F)F)ccc21,0.5,-3.0,48.3,0.5,53.9*,20.5
Cc1cc(Br)ccc1OCC(=O)N(Cc1nc(-c2ccccc2)no1)C(C)C,0.6,-11.0,27.6,0.7,38.4,-17.8
COc1ccc(N(CC(=O)N2CCCCC2)S(=O)(=O)c2ccccc2)c(OC)c1,0.5,-2.7,52.7*,0.5,48.6,10.2
CS(=O)(=O)Nc1ccc(C(=O)NCCSCc2ccco2)cc1,0.6,-7.6,-1.5,1,36.4,5.7
COc1ccc(C2C(C(=O)Nc3cc(C)on3)c3ccccc3C(=O)N2C)cc1 (centres undefined),0.3,-0.3,22.0,0.8,68.8*,-10.7
Cc1cc(NC(=O)COC(=O)C2COc3ccccc3O2)no1 (centres undefined),0.9,-8.1,7.1,0.9,12.3,-3.2
Cc1ccc2c(c1)c(C)c(C)n2CC(O)Cn1nc(C)cc1C (centres undefined),0.2,nt,96.6*,0,77.0*,nt
O=C(Cn1ncc2c(=O)oc3ccccc3c21)NCCC1=CCCCC1,0.8,-8.5,59.3*,0.4,24.5,-25.2
O=C(CSC1CCCCC1)Nc1nccs1,0.6,-9.1,83.5*,0.2,42.3,-5.3
Cc1ccc(NC(=O)c2cc(-c3cccc(O)c3)on2)cc1C,2.9*,-15.2,19.7,0.8,-187.5,9.1
CCOCCCNC(=O)c1ccc(CS(=O)(=O)Cc2ccc(C)cc2)o1,0.8,-12.1,11.4,0.9,17.8,-17.7
CCn1cc(/C=N\NC(=O)c2ccc3c(c2)c(C)c(C)n3Cc2ccccc2)c(C)n1,0.9,-1.9,73.1*,0.3,8.7,10.4
COc1ccc(OC)c2[nH]c(=O)c(CCNC(=O)c3ccc(Br)o3)cc12,1.6,-7.1,76.8*,0.2,-57.8,-11.0
SMILES,CYP2C9 activ,PLK1 inh,CYP2C19 inh,CYP2C19 activ,CYP2C9 inh,Plk1 PBD FP
CN(C)NC1CCS(=O)(=O)C1 (centres undefined),1.1,-10.7,-3.6,1,-5.7,2.7
CCOC(=O)N1CCC(NC(=O)C(NC(=O)C2CCCCC2)C(C)C)CC1 (centres undefined),1.1,nt,-3.1,1,-9.4,nt
COc1cccc(=O)c2c(C)oc(C)c12,0.7,-1.2,15.5,0.8,33.8,2.1
N#Cc1cc2cc3c(cc2nc1N1CCOCC1)OCO3,0.9,-11.8,54.7*,0.5,8.0,-16.1
CCCn1c(SCC(=O)Nc2cc(C)on2)nc2c1c(=O)n(C)c(=O)n2C,nt,-14.3,nt,nt,nt,-5.9
COc1ccc(C(=O)Cn2c(C(=O)/C=C/c3ccccc3)nc3ccccc32)cc1,0.9,-4.7,-20.2,1.2,9.0,-1.5
Cc1c(C(=O)N2CCC(C)CC2)sc2ncnc(N(C)c3ccccc3)c12,nt,-6.2,nt,nt,nt,-6.0
Cc1ccc(C)c(SCC(=O)NCc2ccco2)c1,1,-5.8,31.2,0.7,0.7,6.7
Oc1c(C(Nc2ccccn2)c2ccccn2)ccc2cccnc12 (centres undefined),0.3,nt,48.0,0.5,67.0*,nt
CC(=O)N1N=C(c2cccc([N+](=O)[O-])c2)OC1c1ccc(Cl)cc1Cl (centres undefined),0.2,-7.5,73.3*,0.3,77.7*,13.9
CN1C(=O)C2(c3ccccc31)C1CCCC=C1C(C#N)=C(N)C2(C#N)C#N (centres undefined),0.8,-8.9,0.5,1,19.3,-3.0
COc1ccc(NS(=O)(=O)c2ccc(Oc3ncccn3)cc2)cc1,0.3,-5.6,81.3*,0.2,69.2*,12.4
O=C(NC(CSCc1ccccc1)C(=O)N/N=C/c1ccc(O)cc1O)c1ccc([N+](=O)[O-])cc1 (centres undefined),0.7,-19.8,22.8,0.8,26.1,-21.4
CCOc1ccc(C2CC(c3ccc(Br)cc3)Nc3nc(N)nn32)cc1 (centres undefined),nt,-10.8,nt,nt,nt,-10.1
CS(=O)(=O)Nc1ccccc1C(=O)NCc1ccco1,0.5,-10.7,24.6,0.8,49.3,-21.3
Cc1cc(Cl)cc(Br)c1OCCCN1C(=O)NC(C)(C)C1=O,0.6,-12.4,90.4*,0.1,39.4,-10.3
COc1ccc(N2CCN(CC(=O)Nc3ccc(-n4cnnn4)cc3)CC2)cc1,nt,-7.9,nt,nt,nt,-6.7
O=C(CN1CCN(c2ncccn2)CC1)NCCC1=CCCCC1,0.1,-11.5,53.5*,0.5,94.4*,2.4
N#Cc1ccc(-c2ccc(OCC(O)Cn3nnc4ccccc43)cc2)cc1 (centres undefined),nt,3.4,nt,nt,nt,10.0
CN(C)CCC(=O)NCC1OCCc2ccccc21 (centres undefined),1,-5.1,-4.9,1,-0.1,11.2
COc1ccccc1Nc1ncccc1C(=O)NCc1ccccc1,0.8,-11.9,15.4,0.8,24.3,11.5
Cc1cccc(C(=O)NC(=S)Nc2ccc(S(=O)(=O)N3CCN(C)CC3)cc2)c1,0.3,-5.5,78.8*,0.2,71.0*,7.7
CCCc1nc(SCc2ccccc2Cl)n[nH]1,1.1,-13.4,30.8,0.7,-11.7,-15.9
